# Data reported in ChEMBL document CHEMBL4513216, “Probing the Open Global Health Chemical Diversity Library for Multistage-Active Starting Points for Next-Generation Antimalarials” (ACS Infect Dis, 2020).
# Screen size: about 69,000 compounds; about 8,600 (12%) showed an effect of 50% or more. This is one part of a sample in which strong results are shown more often than they occur.
# System: Plasmodium berghei
# Assay: Screen against P. berghei liver stage (PbLuc), transformed with Luciferase, at 10uM
# Assay type: functional, HepG2
# Details: tested at 10 uM
row,SMILES,INHIBITION [%]
1,Cc1ccc(CCNC(=O)Cn2nc(C)n(Cc3ccccc3)c2=O)o1,13.6
2,Cc1cc(C(=O)N2CCN[C@H](C)C2)c2ccc(F)cc2n1,12.2
3,CN(Cc1cccs1)C(=O)c1ccc(=O)n(C)c1,53.3
4,c1cc(CNCC2CNc3ccnn3C2)cc(N2CCCCC2)n1 (configuration not stated),37
5,COc1ccc(CN2CC(O)CN(C(=O)C3CCC3)CC2=O)cc1 (configuration not stated),41.1
6,CC(C)(C)n1ncc2c1NC(=O)CC2c1ccc(C#N)cc1 (configuration not stated),-1.04
7,CCC[C@H]1CN(CCS(C)(=O)=O)C[C@@H]1NC(=O)c1cc[nH]n1,13
8,O=C(c1ccco1)N1CCOCC2(CCN(C3CCOCC3)C2)C1 (configuration not stated),8.69
9,COCCc1noc(CN2CCCC(Cn3nc(C)nc3C)C2)n1 (configuration not stated),40.9
10,CC(=O)N1CCC2(CCN(CC3CCCCC3)C2)CC1,51.9
11,NC(=O)COc1ccc(CNCc2cc(F)ccc2F)cc1,1.56
12,O=C(c1ccncc1)N1CCN2C[C@H](Oc3cncnc3)C[C@H]2C1,23.3
13,Cc1nncn1CCNC(=O)C(C)(C)c1cccc(Cl)c1,24.3
14,COCC(C)N(C)C(=O)NC1CCN(c2ncccn2)CC1 (configuration not stated),52.2
15,Cc1cc(C(=O)N(C)C2CCN(C)C2)c2ccc(F)cc2n1 (configuration not stated),21.5
16,CCOC(=O)CN1CCC2(CCCN(CCOc3ccccc3)C2)C1 (configuration not stated),21.1
17,CCOCc1ccc(CNc2cncc(-n3cccn3)n2)cc1,80.6
18,Cc1ccc(S(=O)(=O)N2CCCC3(CCCN3S(C)(=O)=O)C2)cc1F (configuration not stated),-21.1
19,COCCc1noc(CN2CCCC2Cn2cccn2)n1 (configuration not stated),38.8
20,CO[C@@H]1CCN(Cc2ccoc2)[C@@H]2CN(Cc3ccco3)C[C@@H]21,45.2
21,O=c1c2cccc(F)c2ncn1CCN1CCNCC1,-74
22,CN(C)S(=O)(=O)N1C[C@H]2CC[C@@H](C1)N(Cc1ccc3[nH]ccc3c1)C2,31.6
23,O=C(NCC1(N2CCOCC2)CCSC1)Nc1ccncc1 (configuration not stated),18.6

row,SMILES,INHIBITION [%]
1,CCCNC(=O)c1cc(-c2cnc(N3CCCC3)nc2)cn1C,64.9
2,COc1cc(CNCCc2nc(C)cs2)cc2c1OCCO2,31
3,c1csc(CN2C[C@@H](n3cccn3)[C@H]3OCCC[C@H]32)c1,-2.41
4,O=C(Nc1cnccn1)[C@@H]1CCO[C@@H]2CCN(Cc3ccsc3)C[C@@H]21,12.4
5,C[C@H]1C(=O)NC[C@H]2CN(Cc3ccccc3)C[C@H]21,-9.27
6,Cc1ncsc1CN1CC[C@H]2OCC[C@@]2(C(=O)N2CCOCC2)C1,11.4
7,CCc1ncc(C(=O)NCCNc2ncnc3sccc23)s1,96
8,CC(C)c1nc(CNc2ccc(N3CCC(CO)CC3)cn2)cs1,13
9,CC(C)N(C)Cc1cncc2c1CCN(C(=O)c1cccc(C#N)c1)C2,12.7
10,CN(C)Cc1ccnc(C2CCCN2Cc2ccc(F)cn2)n1 (configuration not stated),63.4
11,CC(=O)N1CCCC2(CN(Cc3ccc(C)s3)CCO2)C1 (configuration not stated),-46.8
12,CCN1C[C@H]2[C@@H](C1)N(S(=O)(=O)c1ccccc1)CC[C@H]2OC,41.6
13,Cc1noc([C@H]2CC[C@@H]3[C@@H](CCN3S(=O)(=O)C3CC3)O2)n1,-6.23
14,CCc1nnc(NC(=O)NCCN(C)C(=O)OC(C)(C)C)s1,1.98
15,CN(C)Cc1nc2c(o1)CN(C(=O)NCc1cccc(F)c1)C2,13.7
16,CCc1nc(CN2CCOC(CN(C)c3cccnn3)C2)cs1 (configuration not stated),-4.16
17,COCCCNC(=O)CN(C)C(=O)c1cc2cc(C)ccc2nc1C,5.885
18,Cc1cccc(C(=O)N2CC(C(=O)NCC3CC3)C3(CCOCC3)C2)n1 (configuration not stated),37.1
19,CCC(C)Sc1nncn1-c1ccc(OC)nc1 (configuration not stated),-30.5
20,O=C(c1ccoc1)N1CCO[C@]2(CCC[C@@H]2COCc2ccncc2)C1,-6.23
21,Cc1cnc(C(=O)N2CCC3(CCN(Cc4ccccn4)C3=O)C2)cn1 (configuration not stated),-39.2
22,Cn1cc(S(=O)(=O)N2CCCC2Cn2ccnc2)cn1 (configuration not stated),34.4
23,CCN(CC)C(=O)[C@@H]1C[C@H](n2cc(-c3cccc(OC)c3)nn2)CN1,16.9

row,SMILES,INHIBITION [%]
1,COCC(=O)NC[C@]12COC[C@H]1CN(c1ncc(F)cn1)C2,-22.1
2,CC[C@@H]1N(Cc2cc(OC)cc(OC)c2)CCC[C@]12CCC(=O)N2C,-54.1
3,Cc1cnn(C2CN(C(C)c3nc(-c4ccccc4)no3)C2)c1 (configuration not stated),84
4,CC(C)c1cc(CN2CCC(N)CC2)no1,76.8
5,CC(C)C[C@H](N)COc1cccc(F)c1Oc1cccc(Cl)c1,83.3
6,Oc1cc(CC2COCCN(CC3(O)CCOCC3)C2)ncn1 (configuration not stated),6.26
7,Cc1ccc(C)c(CSc2nnc(C(N)Cc3ccccc3)o2)c1 (configuration not stated),43.8
8,CC(C)(C)c1nc(CN(Cc2ccccc2Cl)C2CCCC2)no1,9.35
9,CCc1nc2c(NCC3COc4c(cccc4OC)C3)ncnc2o1 (configuration not stated),55.4
10,Cc1cc(=O)c(C(=O)N2CCCCC2c2ccc(F)cc2)c[nH]1 (configuration not stated),-4.37
11,Cc1cnn(CCNCc2nnc(Cc3ccccc3)o2)c1,2.97
12,CN(C)CCNC(=O)CCC1CCN(C(=O)c2ccc(Cl)cc2O)CC1,50.4
13,Cc1cc(N2CCCN(c3ccnc(C)c3)CC2)ccn1,11.9
14,Cc1cccc(-n2c(C)cc(C(=O)NS(C)(=O)=O)c2C)c1,9.14
15,FC(F)(F)C1CCc2nnc(CNCc3cccs3)n2C1 (configuration not stated),26
16,O=C(Cc1ccc(F)cc1)N1CCCC(c2n[nH]c3nccnc23)C1 (configuration not stated),23.2
17,CN1CC2(CCN(Cc3cccc(C#N)c3)CC2)CC1=O,43.1
18,CCCS(=O)(=O)NCC(C)(O)c1ccsc1 (configuration not stated),20.9
19,Cc1nccc(NCc2cc3n(n2)CCCN(C(=O)C2CCC2)C3)n1,21.1
20,Cc1cc(NC(=O)NCC(C(C)C)N2CCOCC2)n(C)n1 (configuration not stated),28.8
21,O=C(O)c1ccn(-c2ccc(NC(=O)c3ccccc3Cl)cc2)n1,46.1
